Test results: PubChem BioAssay AID1159580 (chemical genetic matrix, 2015)
Screen size: about 5,500 compounds; about 2,000 (36%) were called active. Inconclusive results (about 18%) are left out. Rule as the data show it: active = normalized growth mostly below about 0.91 (no sharp cut-off); inconclusive = no clear call, values can overlap the other calls; inactive = mostly above about 0.92. This is one part of the list.

Test: chemical genetic growth profiling, strain panel (AID 1159580);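 also: tested at 20 µM; growth read once vehicle control cultures reached saturation at 30 °C; 1 = growth at the plate median or of vehicle wells; lower values mean less growth of the strain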
Conditions: S. cerevisiae deletion strains, growth OD

Measured: normalized growth

COc1cc(OC)c2c(=O)c(-c3ccc4c(c3)OCO4)coc2c1
inactive: locus YAL021C, strain ccr4, stronger effect = lower value 1.01 | locus YAL026C, strain drs2, stronger effect = lower value 0.982 | locus YAL030W, strain snc1, stronger effect = lower value 0.977 | locus YBL061C, strain skt5, stronger effect = lower value 0.979 | locus YBR009C, strain hhf1, stronger effect = lower value 0.984 | locus YBR023C, strain chs3, stronger effect = lower value 0.989 | locus YBR171W, strain sec66, stronger effect = lower value 0.969 | locus YBR231C, strain swc5, stronger effect = lower value 1 | locus YBR279W, strain paf1, stronger effect = lower value 0.992 | locus YCL011C, strain gbp2, stronger effect = lower value 0.981 | locus YCL016C, strain dcc1, stronger effect = lower value 0.986 | locus YCL061C, strain MRC1, stronger effect = lower value 0.996 | locus YCL069W, strain vba3, stronger effect = lower value 0.983 | locus YCR088W, strain abp1, stronger effect = lower value 0.979 | locus YDL005C, strain med2, stronger effect = lower value 0.997 | locus YDL040C, strain nat1, stronger effect = lower value 0.981 | locus YDR001C, strain nth1, stronger effect = lower value 0.98 | locus YDR069C, strain doa4, stronger effect = lower value 0.998 | locus YDR137W, strain rgp1, stronger effect = lower value 1.01 | locus YDR159W, strain sac3, stronger effect = lower value 1.01 | locus YDR195W, strain ref2 0.988 | locus YDR297W, strain sur2, stronger effect = lower value 0.989 | locus YDR334W, strain swr1, stronger effect = lower value 0.991 | locus YDR335W, strain msn5, stronger effect = lower value 1 | locus YDR392W, strain spt3, stronger effect = lower value 0.802 | locus YEL003W, strain gim4, stronger effect = lower value 0.992 | locus YEL037C, strain rad23, stronger effect = lower value 0.993 | locus YEL061C, strain CIN8 (second series), stronger effect = lower value 0.986 | locus YER015W, strain faa2, stronger effect = lower value 1 | locus YER016W, strain bim1, stronger effect = lower value 0.987 | locus YER111C, strain swi4, stronger effect = lower value 1.01 | locus YER155C, strain BEM2 (second series), stronger effect = lower value 0.942 | locus YFR010W, strain ubp6, stronger effect = lower value 1 | locus YGL167C, strain pmr1, stronger effect = lower value 0.984 | locus YGL173C, strain kem1, stronger effect = lower value 0.985 | locus YGL227W, strain vid30, stronger effect = lower value 0.978 | locus YGL240W, strain doc1, stronger effect = lower value 1.02 | locus YGL253W, strain hxk2, stronger effect = lower value 0.977 | locus YHR013C, strain ard1, stronger effect = lower value 0.971 | locus YHR027C, strain rpn1, stronger effect = lower value 1 | locus YHR030C, strain SLT2, stronger effect = lower value 1.05 | locus YHR079C, strain IRE1, stronger effect = lower value 1.05 | locus YHR142W, strain chs7, stronger effect = lower value 0.931 | locus YJL092W, strain hpr5, stronger effect = lower value 0.978 | locus YJL095W, strain BCK1 (second series), stronger effect = lower value 0.984 | locus YJL095W, strain BCK1, stronger effect = lower value 1.03 | locus YJL115W, strain asf1, stronger effect = lower value 0.992 | locus YJL129C, strain trk1, stronger effect = lower value 0.918 | locus YJL154C, strain vps35, stronger effect = lower value 0.991 | locus YJL164C, strain tpk1, stronger effect = lower value 0.98 | locus YJL166W, strain qcr8, stronger effect = lower value 0.99 | locus YJL187C, strain SWE1, stronger effect = lower value 0.996 | locus YJR066W, strain TOR1, stronger effect = lower value 0.99 | locus YKL160W, strain elf1, stronger effect = lower value 0.991 | locus YKR026C, strain gcn3, stronger effect = lower value 0.98 | locus YKR091W, strain srl3, stronger effect = lower value 0.986 | locus YLL001W, strain dnm1, stronger effect = lower value 0.977 | locus YLL026W, stronger effect = lower value 0.985 | locus YLL041C, strain sdh2, stronger effect = lower value 0.99 | locus YLR027C, strain aat2, stronger effect = lower value 0.979 | locus YLR113W, strain HOG1, stronger effect = lower value 1.08 | locus YLR221C, strain rsa3, stronger effect = lower value 0.961 | locus YLR258W, strain gsy2, stronger effect = lower value 0.976 | locus YLR262C, strain YPT6 (second series), stronger effect = lower value 1.04 | locus YLR320W, strain mms22, stronger effect = lower value 0.964 | locus YLR342W, strain FKS1, stronger effect = lower value 0.983 | locus YLR357W, strain rsc2, stronger effect = lower value 0.987 | locus YLR370C, strain arc18, stronger effect = lower value 0.99 | locus YLR384C, strain iki3, stronger effect = lower value 0.99 | locus YML120C, strain ndi1, stronger effect = lower value 0.967 | locus YMR058W, strain fet3, stronger effect = lower value 0.983 | locus YMR125W, strain sto1, stronger effect = lower value 0.989 | locus YMR129W, stronger effect = lower value 0.981 | locus YMR205C, strain PFK2, stronger effect = lower value 0.962 | locus YMR231W, strain pep5, stronger effect = lower value 0.987 | locus YNL071W, strain lat1, stronger effect = lower value 0.954 | locus YNL183C, strain NPR1, stronger effect = lower value 0.984 | locus YNL209W, strain ssb2, stronger effect = lower value 0.985 | locus YNL248C, strain rpa49, stronger effect = lower value 1.02 | locus YNL322C, strain KRE1 (second series), stronger effect = lower value 0.983 | locus YNR049C, strain mso1, stronger effect = lower value 0.995 | locus YOR001W, strain rrp6, stronger effect = lower value 0.994 | locus YOR070C, strain gyp1, stronger effect = lower value 0.999 | locus YOR080W, strain dia2, stronger effect = lower value 1 | locus YOR083W, strain WHI5, stronger effect = lower value 0.98 | locus YOR106W, strain vam3, stronger effect = lower value 0.986 | locus YOR231W, strain MKK1, stronger effect = lower value 1.07 | locus YOR265W, strain rbl2, stronger effect = lower value 0.99 | locus YOR270C, strain vph1, stronger effect = lower value 0.922 | locus YOR290C, strain snf2, stronger effect = lower value 0.957 | locus YPL051W, strain arl3, stronger effect = lower value 1.01 | locus YPL078C, strain atp4, stronger effect = lower value 0.983 | locus YPL106C, strain sse1, stronger effect = lower value 0.987 | locus YPL240C, strain hsp82, stronger effect = lower value 0.984 | locus YPL256C, strain CLN2, stronger effect = lower value 1.05
